Data taken from PubChem BioAssay AID1578 (Sanford-Burnham Center for Chemical Genomics, 2009).
Hit rate of the full screen: of about 290,000 compounds, about 3,000 (1%) were called active. The sample holds actives, similar compounds and a random draw of the others, so the mix is not that of the screen. Values without a mark were called inactive. No stated cut-off is given here; in the data, active means inhibition mostly above about 36% (no sharp cut-off); inactive means mostly below about 34%.

assay: inhibition of NOD1-driven NF-kB reporter – cell-based, luminescence, uHTS, primary screen (AID 1578); settings: NOD1-driven NF-kB luciferase reporter cells, at 4 µM, active compounds read high;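 further: HEK-293T reporter cells stimulated with the NOD1 agonist gamma-tri-DAP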

| Compound | inhibition |
| --- | --- |
| Cc1cccc2cc3c(N)c(C(=O)N4CCOCC4)sc3nc12 | -5% |
| Cc1cc(C(=O)CSc2nnc(-c3ccco3)o2)c(C)n1CC1COc2ccccc2O1 (stereo unspecified) | 43.4% |
| O=C(O)c1ccc(C=C(c2nc3ccccc3s2)c2nc3ccccc3s2)cc1 | 63.5% (active) |
| NC(=O)NC(=O)CSc1ccccc1 | -37.5% |
| Cn1nc(C(=O)NC2CCCN(Cc3ccccc3F)C2)c2ccccc2c1=O (stereo unspecified) | -20.9% |
| COc1ccc(CCn2c(C)cc(C(=O)CSc3nnnn3-c3ccccc3)c2C)cc1OC | -55.4% |
| CN1C(=O)SC(Nc2cccc3ccccc23)C1=O (stereo unspecified) | -30.3% |
| COc1ccccc1NC(=O)CCCN1C(=O)C(c2ccccc2)Oc2cccnc21 (stereo unspecified) | -2.8% |
| CC1(c2cccc([N+](=O)[O-])c2)CC(C)(C)N(C(=O)c2ccccc2)c2ccccc21 (stereo unspecified) | 82.6% (active) |
| N#C/C(=C(/O)COC(=O)Cc1c[nH]c2ccccc12)c1nc2ccccc2[nH]1 | -14.1% |
| COc1ccc(C(=O)Nn2c(SCC(=O)NCc3ccccc3)nc3ccccc3c2=O)cc1 | 18.4% |
| CC(C)c1ccc(C(=O)NCc2ccc(Cl)cc2)cc1 | -22.8% |
| Cc1oc(-c2cccc(F)c2)nc1CN1CCCCC1CCn1cccn1 (stereo unspecified) | -32% |
| NNC(=O)c1csc(Cc2c(Cl)sc3ccc(Cl)cc23)n1 | 11.9% |
| Cc1ccc(/C=C2\SC(=S)N(c3cccnc3)C2=O)cc1 | -15% |
| COc1ccc(C(=O)O)cc1NC(=S)NC(=O)Cc1ccc(Cl)cc1 | -11.2% |
| COc1ccc(C(=O)/C=C/c2ccccc2C(F)(F)F)cc1 | -21.4% |
| CCCCC(O)(CCCC)C(=O)NN(C(=O)CCl)c1ccccc1 | 8.2% |
| COc1ccccc1-[n+]1c(C)cc(/C=C2\Sc3ccccc3N2C)cc1C | 28.9% |
| COC(=O)Cc1ccc(NC(=S)NCc2ccccc2OC)cc1 | -14.6% |
| CCCc1cc(-c2n[nH]c(=S)n2-c2cccc(C)c2)cs1 | -9.6% |
| O=C(NCc1ccccc1)c1ccc(Cn2cc(C(F)(F)F)ccc2=O)cc1 | -8.1% |
| O=C(CCC(=O)OCC(=O)c1ccc(Br)cc1)NC1CCCCC1 | -4.2% |
| CNC(=O)c1ccc(-c2ccccc2)s1 | -12.7% |

| Compound | inhibition |
| --- | --- |
| COCCN=c1scc(-c2ccc3c(c2)NC(=O)CO3)n1/N=C(\C)c1ccc(O)cc1 | -6.7% |
| O=C(O)c1cc(=O)n(Cc2ccccc2)c(=O)[nH]1 | -11.6% |
| O=S(=O)(CCSc1ccccn1)c1nc2ccccc2s1 | 74.4% |
| Cn1ccs/c1=N\C(=O)Nc1ccccc1 | -7.2% |
| COC(=O)c1cccc(NC(=O)Cc2ccc(OC)cc2)c1C | -11.4% |
| CCC(C)(C)NC(=O)CN(C(=O)CNS(=O)(=O)c1ccc(F)cc1)c1ccc2c(c1)OCCO2 | -13% |
| COc1ccc(CCNc2oc(COc3ccc(F)cc3)nc2C#N)cc1 | -48.1% |
| CCN=C1NN=C(c2cc(C)n(Cc3ccco3)c2C)CS1 | 81.7% (active) |
| O=C(OCC(=O)C12CC3CC(CC(C3)C1)C2)c1cnccn1 | -23.7% |
| CN(C)CCC(=O)c1ccc2c(c1)OCO2 | 59.1% (active) |
| O=c1cc(-c2c(F)c(F)c(F)c(F)c2F)oc2c(F)c(F)c(F)c(F)c12 | 98.7% (active) |
| O=C(Nc1ccc(F)cc1)Nc1nnc(-c2ccncc2)s1 | -10.7% |
| CCOC(=O)N1CCN(C(=O)CSCC(=O)Nc2nc(-c3ccc(C)cc3)cs2)CC1 | 13.3% |
| Cc1ccc(CSc2nccc(-c3c(C)nc4ccccn34)n2)cc1 | 27% |
| S=c1[nH]cnc2scc(-c3ccccc3)c12 | -0.1% |
| CC(NC(=O)c1ccccc1Cl)C1CC2CCC1C2 (stereo unspecified) | -16.6% |
| COC(=O)C(CC(=O)O)NCc1ccco1 (stereo unspecified) | -10.9% |
| O=C(O)/C=C/c1ccc(-n2ccnc2)cc1 | 1.1% |
| O=C(Nc1ccc(NC(=O)c2ccc(Cl)c(S(=O)(=O)N3CCOCC3)c2)cc1)c1ccccc1 | -18.3% |
| COc1ccc(CNc2nc(Cl)c(C#N)s2)cc1 | 3.8% |
| COc1ccc(CNc2ncnc3sccc23)cc1 | 41.7% |
| O=C1C(C=Nc2ccccc2O)=C(O)c2ccccc21 | -64.5% |
| O=C(CCn1c2c(c3ccccc31)CCCC2)NNC(=O)c1ccc([N+](=O)[O-])cc1 | -4.7% |
| O=C(O)c1ccc(NC(=O)c2cccc(N3C(=O)C4C5CCC(C5)C4C3=O)c2)cc1 (stereo unspecified) | -29.6% |

| Compound | inhibition |
| --- | --- |
| O=C(O)Cc1sc(-c2ccccc2)nc1-c1ccccc1 | -9.7% |
| COC(=O)c1cccc(NC(=O)/C=C/c2ccc3c(c2)OCO3)c1 | 69% |
| CC1=NNC(=O)C1C(c1ccc(Cl)cc1)C(C#N)C#N (stereo unspecified) | -7.3% |
| Cc1c(C(=O)N2CCCCC2)nn(-c2ccc(Cl)cc2)c(=O)c1C#N | -10.3% |
| O=C(O)/C(=C\c1cccs1)Sc1nnc(-c2ccc(F)cc2)o1 | -11.6% |
| COc1ccc(OC)c(NC(=O)CSc2nncc3ccc(OC)c(OC)c23)c1 | 1% |
| COc1cc2c(cc1OC)C(c1ccc(-c3ccc(Cl)cc3Cl)o1)=NCC2 | 58.8% |
| CC(=O)n1cc(N(C(=O)CCl)c2ccc(Cl)cc2)c2ccccc21 | 14.2% |
| Cc1ccc(C(=O)Nc2cccnc2Cl)cc1Cl | -74.4% |
| COc1ccc(/C(O)=C/c2nc3ccccc3n(-c3ccccc3)c2=O)cc1 | -72.6% |
| CCOc1cc(Br)cc(/C=C2\SC(=Nc3ccccc3)NC2=O)c1O | -86.1% |
| CN(c1ncnc(N)c1[N+](=O)[O-])C1CCCCC1 | 80.2% (active) |
| CCOC(=O)CC1C(=O)NCCN1c1nc2ccc(C)cn2c(=O)c1/C=C1\SC(=S)N(CC(C)C)C1=O (stereo unspecified) | 3.2% |
| Cc1cc(C)nc(NS(=O)(=O)c2ccc(NC(=O)c3ccccc3[N+](=O)[O-])cc2)n1 | -22.1% |
| CC(=O)c1csc(Nc2ccccc2Cl)n1 | -3% |
| CC(=O)Oc1c(I)cc(I)cc1C(=O)Nc1ccc(Cl)cc1 | 85.8% (active) |
| Cc1ccc2cc(CCl)c(Cl)nc2c1 | 50.2% (active) |
| O=C(NCc1ccccc1)c1ccc2nccnc2c1 | 2% |
| COc1ccc(S(=O)(=O)NCCc2c(C)nn(C)c2Oc2ccccc2)cc1 | -4.8% |
| CCOC(=O)c1ccc(NC(=S)NCCc2ccc(F)cc2)cc1 | 72.6% (active) |
| N#CCn1cnc2sc(-c3ccccc3)cc2c1=O | -27.8% |
| O=C1C2C3C=CC(CO)(O3)C2C(=O)N1c1ccc(-c2ccccc2)cc1 (stereo unspecified) | 35.6% |
| Cc1cc(C(=O)CCl)c(C)n1CC1COc2ccccc2O1 (stereo unspecified) | 51.3% (active) |
| O=C(Nc1nonc1NC(=O)c1cccs1)c1cccs1 | 58.9% (active) |

| Compound | inhibition |
| --- | --- |
| O=C(NC(=O)c1cccc(Cl)c1)OC[C@@H]1CCCN2CCCCC12 (stereo partly specified) | 14.2% |
| CCN(CC)CCNC1=CC(=O)OC12CCCCC2 | -19.3% |
| CS(=O)(=O)c1ccc(Cl)c(NC(=O)CCl)c1 | 43.3% (active) |
| Clc1ccc2nnnc(-c3ccccc3)c2c1 | 63.1% (active) |
| Cc1ccc(C(C)C)c(OC/C(O)=C(\C#N)c2nc3ccccc3[nH]2)c1 | 36.3% (active) |
| CCCCN1CN(Cc2ccccc2)CNC1=S | -16.8% |
| CCc1ccccc1NCC(=O)Nc1ccc(Cl)c(C(F)(F)F)c1 | -18.7% |
| N#C/C(=C\C=C\c1ccccc1)C(=O)N1CCCC1 | 23.1% |
| CCOC(=O)c1ccc(Oc2cn[nH]c2-c2ccc(O)cc2O)cc1 | 5.5% |
| CCN(C(=O)CSc1nc2cc(C(=O)OC)ccc2c(=O)n1Cc1ccco1)c1cccc(C)c1 | 74% (active) |
| CC1CN(C(=O)CN2C(=O)c3ccccc3C2=O)CC(C)O1 (stereo unspecified) | -11.2% |
| O=C(/C=C/c1ccc([N+](=O)[O-])cc1)Nc1cccnc1 | -4.6% |
| N=C(N)N=Nc1c(O)[nH]c2ccc(Br)cc12 | -31.8% |
| O=c1nc(SCc2cccc(C(F)(F)F)c2)nc2ccccn12 | -17.7% |
| COc1ccc(C(=O)CC(=O)Nc2ccc([N+](=O)[O-])cc2)cc1 | -14.5% |
| Clc1cccc(Nc2ncnc3ccc(Br)cc23)c1 | 11.7% |
| CC[n+]1c(/C=C/c2c[nH]c3ccccc23)ccc2cc(C)ccc21 | 79.9% (active) |
| CCN(CC)S(=O)(=O)c1ccc(S(=O)(=O)Nc2ccc(C(=O)N3CCCC3)cc2)cc1 | -2.4% |
| Cn1c(CNC(=O)c2ccc(F)cc2)cc2ccccc21 | -17.9% |
| Cc1cc(NC(=O)c2ccc(Br)o2)ccc1NC(=O)c1ccco1 | -55.3% |
| O=[N+]([O-])c1ccccc1C1Nc2cccc3cccc(c23)N1 | 105% (active) |
| CC(C)(C)c1ccc(-c2cc(-c3ccccc3O)[nH]n2)cc1 | 25.5% |
| Cc1cccc(N=C2NN=C(c3ccc4c(c3)OCCO4)CS2)c1 | -35.2% |
| O=S(=O)(c1ccccc1)c1ncc(C(F)(F)F)cc1Cl | 50.2% (active) |
